Data reported in PubChem BioAssay.
Where “and” joins values, the source holds several entries; their conditions need not be identical. Equal entries are not always repeated. Calls of active or inactive are those of the source. Unless noted, how the calls were made is not given here.

What was measured:
[1] = compound effects on lung adenocarcinoma cell viability – A549, calcein-AM fluorescence, 48 h, basal, profiling panel (AID 1162); settings: higher = more signal; further: test concentration not given here
[2] = compound effects on differentiated 3T3-L1 adipocyte viability – cell-based, 3T3-L1 adipocytes, calcein-AM fluorescence, 48 h, basal, profiling panel (AID 1163); settings: 3T3-L1 adipocytes viability, higher = more signal; further: test concentration not given here
[3] = compound effects on hepatocellular carcinoma cell viability – HepG2, calcein-AM fluorescence, 48 h, basal, profiling panel (AID 1164); settings: higher = more signal; further: test concentration not given here
[4] = compound effects on multiple myeloma cell viability – MM1S, calcein-AM fluorescence, 48 h, basal, profiling panel (AID 1165); settings: higher = more signal;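 further: viability of MM1S multiple myeloma cells under basal unstimulated conditions; test concentration not given here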
[5] = calcein-AM signal in unstimulated myeloma cells – cell-based, calcein-AM fluorescence, 48 h, PK04 Diversity Set, profiling panel (AID 1166); settings: RPMI8226 myeloma viability, higher = more signal;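 further: cells grown under basal conditions without added stimulus; test concentration not given here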
[6] = JC-1 mitochondrial signal, unstimulated HepG2 cells – cell-based, JC-1 fluorescence, 24 h, 100 nL compound, profiling panel (AID 1167); settings: HepG2 mitochondrial potential, higher = more signal; further: test concentration not given here
[7] = JC-1 mitochondrial signal, unstimulated adipocytes – cell-based, JC-1 fluorescence, 3T3-L1 adipocytes, 24 h, 100 nL compound, profiling panel (AID 1168); settings: JC-1 mitochondrial fluorescence, higher = more signal, called active from +8 up or from −8 down; further: test concentration not given here
[8] = JC-1 mitochondrial signal, unstimulated myeloma cells – cell-based, JC-1 fluorescence, RPMI8226, 24 h, 100 nL compound, profiling panel (AID 1169); settings: JC-1 mitochondrial potential fluorescence, higher = more signal; further: test concentration not given here
[9] = JC-1 mitochondrial signal, unstimulated MM1S myeloma – cell-based, JC-1 fluorescence, 24 h, 100 nL compound, profiling panel (AID 1170); settings: MM1S mitochondrial potential, higher = more signal; further: test concentration not given here
[10] = resazurin metabolic signal in A549 cells – cell-based, resazurin fluorescence, 24 h, PK04 Diversity Set, profiling panel (AID 1171); settings: A549 viability, higher = more signal, called active from +8 up or from −8 down; further: test concentration not given here
[11] = resazurin metabolic signal in HepG2 cells – cell-based, resazurin fluorescence, 24 h, PK04 Diversity Set, profiling panel (AID 1172); settings: HepG2 viability, higher = more signal; further: test concentration not given here
[12] = budding yeast growth changes without added modifier – OD600, strain BY4716, 24 h, basal condition, primary screen (AID 1173); settings: S. cerevisiae BY4716 growth, OD600, 24 h; higher = more signal, called active from +8 up or from −8 down
[13] = viability profiling in MM1S myeloma cells – cell-based, resazurin fluorescence, basal, 24 h, PK04 Diversity Set, profiling panel (AID 1174); settings: higher = more signal, called active from +8 up or from −8 down; further: test concentration not given here
[14] = target: Dihydroorotate dehydrogenase (quinone), mitochondrial (Plasmodium falciparum (isolate 3D7)) (UniProt Q08210); assay: inhibition of P. falciparum DHODH – biochemical, C-terminal His tag, absorbance 600 nm, primary screen (AID 1175); settings: PfDHODH enzyme, DCIP absorbance 600 nm; higher = more signal, called active from +8 up or from −8 down;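 further: recombinant parasite enzyme with a five histidine tag at its C terminus; test concentration not given here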
[15] = inhibition of PAO1 biofilm formation – strain PAO1, LB-PBS medium, absorbance 600 nm, primary screen (AID 1176); further: test concentration not given here; settings: P. aeruginosa PAO1 growth/biofilm, A600, 12 h; higher = more signal
[16] = growth modulation of vineyard yeast isolate – strain RM11-1a, OD600, basal, 24 h, primary screen (AID 1177);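 further: cultures grown under basal conditions with no added stressor; test concentration not given here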; settings: S. cerevisiae RM11-1a growth, OD600, 24 h; higher = more signal, called active from +8 up or from −8 down
[17] = growth of efflux-deficient E. coli DRC39 – strain DRC39, OD650, 24 h, E. coli filamentation inducers, primary screen (AID 1178);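 further: growth measured as culture turbidity by optical density at 650 nm; test concentration not given here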; settings: E. coli DRC39 acrAB, higher = more signal, called active from +8 up or from −8 down
[18] = growth of efflux-deficient E. coli DRC39 – strain DRC39, OD650, 48 h, E. coli filamentation inducers, primary screen (AID 1179);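 further: screen aims at cell division blockers that make cells filament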; settings: E. coli DRC39 delta-acrAB growth, higher = more signal, called active from +8 up or from −8 down
[19] = viability profiling in RPMI8226 myeloma cells – cell-based, resazurin fluorescence, basal, 24 h, PK04 Diversity Set, profiling panel (AID 1180); settings: higher = more signal;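 further: RPMI8826 multiple myeloma cell line at 5000 cells per well; test concentration not given here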
[20] = target: E3 ubiquitin-protein ligase XIAP (Homo sapiens) (UniProt P98170); assay: small molecules binding XIAP protein – biophysical, small-molecule microarray, fluorescence 635 nm, primary screen (AID 1181); settings: higher = more signal;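 further: score merges 667 nm emission and signal to noise over triplicate slides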
E3 ubiquitin-protein ligase XIAP (Homo sapiens), sequence (P98170 whole entry, looked up): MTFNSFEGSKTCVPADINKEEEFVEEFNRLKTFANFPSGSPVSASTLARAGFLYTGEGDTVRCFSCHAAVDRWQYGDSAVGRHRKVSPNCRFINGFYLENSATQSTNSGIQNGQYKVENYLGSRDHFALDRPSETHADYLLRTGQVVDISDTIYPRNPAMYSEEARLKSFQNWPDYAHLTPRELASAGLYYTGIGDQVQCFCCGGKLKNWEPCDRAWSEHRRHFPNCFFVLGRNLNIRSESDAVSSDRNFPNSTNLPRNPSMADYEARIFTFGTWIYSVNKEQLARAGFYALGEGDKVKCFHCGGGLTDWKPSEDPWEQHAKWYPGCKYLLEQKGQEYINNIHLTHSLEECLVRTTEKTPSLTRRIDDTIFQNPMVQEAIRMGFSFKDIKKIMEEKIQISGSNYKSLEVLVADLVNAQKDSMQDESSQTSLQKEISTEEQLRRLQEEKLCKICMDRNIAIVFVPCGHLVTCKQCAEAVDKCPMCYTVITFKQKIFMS

Dihydroorotate dehydrogenase (quinone), mitochondrial (Plasmodium falciparum (isolate 3D7)), sequence (Q08210 whole entry, looked up): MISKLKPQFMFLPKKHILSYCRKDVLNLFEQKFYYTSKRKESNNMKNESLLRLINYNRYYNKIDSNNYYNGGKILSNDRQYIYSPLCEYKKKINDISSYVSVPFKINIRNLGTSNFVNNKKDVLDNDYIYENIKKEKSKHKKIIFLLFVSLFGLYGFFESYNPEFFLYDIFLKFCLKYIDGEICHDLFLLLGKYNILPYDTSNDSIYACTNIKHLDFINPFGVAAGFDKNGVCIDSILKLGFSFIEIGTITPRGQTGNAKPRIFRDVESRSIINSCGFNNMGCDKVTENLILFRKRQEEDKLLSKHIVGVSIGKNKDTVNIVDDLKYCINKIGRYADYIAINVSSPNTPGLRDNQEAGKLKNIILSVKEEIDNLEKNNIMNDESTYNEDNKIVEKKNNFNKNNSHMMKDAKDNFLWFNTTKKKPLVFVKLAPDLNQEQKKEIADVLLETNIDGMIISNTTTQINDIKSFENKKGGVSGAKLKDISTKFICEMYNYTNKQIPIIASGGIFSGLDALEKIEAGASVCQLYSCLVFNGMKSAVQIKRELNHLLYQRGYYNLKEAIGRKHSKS

Compound: CO[C@@H]1COC(=O)CC=C[C@H](C)[C@@H](NS(=O)(=O)c2ccc(C)cc2)COC(=O)CC=C[C@@H]1C
- z-score [1]: 0.725 and -1.15
- z-score [2]: -0.779 and -0.0305
- z-score [3]: 0.515 and -1.42
- z-score [4]: 0.317 and 0.286
- z-score [5]: -0.0273 and 0.0878
- z-score [6]: 0.651 and -0.353
- z-score [7]: -0.162 (inactive) and -1.02 (inactive)
- z-score [8]: -0.235 and 0.237
- z-score [9]: 0.654 and -0.385
- z-score [10]: -0.512 (inactive) and 1.4 (inactive)
- z-score [11]: 0.157 and 1.73
- z-score [12]: -0.627 (inactive) and -0.634 (inactive)
- z-score [13]: 0.445 (inactive) and 0.542 (inactive)
- composite z-score [14]: -0.198 (inactive) and -0.555 (inactive)
- z-score [15]: -0.531 (inactive) and -0.479 (inactive)
- z-score [16]: 0.344 (inactive) and 0.104 (inactive)
- z-score [17]: 0.643 (inactive) and 0.426 (inactive)
- z-score [18]: 0.292 (inactive) and 0.187 (inactive)
- z-score [19]: -0.325 and 0.774
- composite z-score [20]: -0.209 and -0.304

Compound: C=CCN(CCCCC)C(=O)C1N(c2c(Cl)cccc2CO)C(=O)C2C(C(=O)O)C3C=CC21O3 (stereo not given)
- z-score [1]: 0.91 and 0.677
- z-score [2]: 1.58 and 0.498
- z-score [3]: -0.841 and -0.469
- z-score [4]: 1 and 0.892
- z-score [5]: -1.09
- z-score [6]: -0.828 and -1.37
- z-score [7]: -0.438 (inactive) and -0.55 (inactive)
- z-score [8]: 0.0653 and 0.469
- z-score [9]: 0.223 and 1.03
- z-score [10]: -1.5 (inactive) and -1.33 (inactive)
- z-score [11]: -1.63 and -0.873
- z-score [12]: 0.0191 (inactive) and -0.402 (inactive)
- z-score [13]: -1.48 (inactive) and -0.932 (inactive)
- composite z-score [14]: 0.564 (inactive) and -1.24 (inactive)
- z-score [15]: -0.441 (inactive) and -0.578 (inactive)
- z-score [16]: 0.501 (inactive) and 0.477 (inactive)
- z-score [17]: -0.957 (inactive) and -1.11 (inactive)
- z-score [18]: -0.992 (inactive) and -1.16 (inactive)
- z-score [19]: -1.52 and -1.3
- composite z-score [20]: -0.237 and -0.0414

Compound: C=C[C@H](OC)[C@@H](O)c1ccc(O)c(F)c1
- z-score [1]: -0.52 and -0.4
- z-score [2]: -0.345 and -0.128
- z-score [3]: -0.0991 and 0.594
- z-score [4]: -1.17 and 1.06
- z-score [5]: 0.544 and 0.196
- z-score [6]: -0.914 and 0.658
- z-score [7]: -0.186 (inactive) and -0.636 (inactive)
- z-score [8]: 0.675 and 0.679
- z-score [9]: -0.0752 and -0.474
- z-score [10]: -0.535 (inactive) and -0.0165 (inactive)
- z-score [11]: -0.463 and 0.413
- z-score [12]: -2.28 (inactive) and -3.3 (inactive)
- z-score [13]: -0.74 (inactive) and 0.169 (inactive)
- composite z-score [14]: -0.697 (inactive) and -0.991 (inactive)
- z-score [15]: 0.614 (inactive) and 0.45 (inactive)
- z-score [16]: -0.684 (inactive) and -0.0772 (inactive)
- z-score [17]: 0.136 (inactive) and 1.2 (inactive)
- z-score [18]: 0.0056 (inactive) and 1 (inactive)
- z-score [19]: -0.792 and 0.496
- composite z-score [20]: -0.283 and -0.107
